For experiment [1], the target named is Tyrosine-protein kinase receptor UFO (Homo sapiens) (UniProt P30530). The conditions noted are these: at 1 µM.
The target of experiment [2] is Tyrosine-protein kinase Blk (Homo sapiens) (UniProt P51451). The following applies: at 0.1 µM.
For experiment [3] the target is unchanged. The conditions noted are these: at 1 µM.
Experiment [4] addresses T1, Cytoplasmic tyrosine-protein kinase BMX (Homo sapiens) (UniProt P51813).
T1 sequence (whole entry): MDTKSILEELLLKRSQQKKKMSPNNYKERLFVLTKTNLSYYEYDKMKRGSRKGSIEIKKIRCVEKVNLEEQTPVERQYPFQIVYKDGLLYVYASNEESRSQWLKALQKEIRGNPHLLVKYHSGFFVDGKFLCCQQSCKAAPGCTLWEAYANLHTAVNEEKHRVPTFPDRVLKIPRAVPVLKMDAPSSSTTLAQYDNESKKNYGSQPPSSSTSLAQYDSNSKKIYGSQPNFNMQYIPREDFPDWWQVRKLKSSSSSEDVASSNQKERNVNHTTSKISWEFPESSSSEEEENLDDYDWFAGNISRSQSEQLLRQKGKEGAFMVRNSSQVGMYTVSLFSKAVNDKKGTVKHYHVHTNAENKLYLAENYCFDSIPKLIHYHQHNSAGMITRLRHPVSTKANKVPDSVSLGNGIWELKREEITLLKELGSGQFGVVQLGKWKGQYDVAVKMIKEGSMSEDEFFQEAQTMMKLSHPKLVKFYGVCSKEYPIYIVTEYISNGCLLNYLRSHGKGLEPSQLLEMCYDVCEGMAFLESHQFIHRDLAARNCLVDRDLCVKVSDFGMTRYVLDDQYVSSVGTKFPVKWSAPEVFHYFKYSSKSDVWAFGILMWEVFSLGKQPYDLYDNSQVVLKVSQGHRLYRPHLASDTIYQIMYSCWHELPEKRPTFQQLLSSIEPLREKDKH
The conditions noted are these: at 0.1 µM.

Experiment [5] concerns the target T1, Cytoplasmic tyrosine-protein kinase BMX (Homo sapiens). The following applies: at 1 µM.
In experiment [6] the target is Protein-tyrosine kinase 6 (Homo sapiens) (UniProt Q13882). The following applies: at 0.1 µM.
Chain of Protein-tyrosine kinase 6 (Homo sapiens) (Q13882 whole entry, looked up): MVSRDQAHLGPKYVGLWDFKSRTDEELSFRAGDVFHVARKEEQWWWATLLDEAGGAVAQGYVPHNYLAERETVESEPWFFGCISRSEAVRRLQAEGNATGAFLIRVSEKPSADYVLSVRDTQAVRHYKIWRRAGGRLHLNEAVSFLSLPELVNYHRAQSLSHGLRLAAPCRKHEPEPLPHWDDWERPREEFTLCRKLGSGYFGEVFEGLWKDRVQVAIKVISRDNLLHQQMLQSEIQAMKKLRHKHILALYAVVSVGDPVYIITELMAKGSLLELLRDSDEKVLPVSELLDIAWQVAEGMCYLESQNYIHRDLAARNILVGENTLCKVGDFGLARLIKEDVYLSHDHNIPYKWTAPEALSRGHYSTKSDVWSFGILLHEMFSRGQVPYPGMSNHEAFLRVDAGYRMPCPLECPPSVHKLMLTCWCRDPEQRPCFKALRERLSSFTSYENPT
For experiment [7] the target is unchanged. The following applies: at 1 µM.
Experiment [8] concerns the target Tyrosine-protein kinase BTK (Homo sapiens) (UniProt Q06187). The following applies: at 0.1 µM.
For experiment [9] the target is unchanged. The conditions noted are these: at 1 µM.
Experiment [10] deals with Tyrosine-protein kinase CSK (Homo sapiens) (UniProt P41240). The conditions noted are these: at 0.1 µM.
Chain of Tyrosine-protein kinase CSK (Homo sapiens) (P41240 2-450 limits assumed): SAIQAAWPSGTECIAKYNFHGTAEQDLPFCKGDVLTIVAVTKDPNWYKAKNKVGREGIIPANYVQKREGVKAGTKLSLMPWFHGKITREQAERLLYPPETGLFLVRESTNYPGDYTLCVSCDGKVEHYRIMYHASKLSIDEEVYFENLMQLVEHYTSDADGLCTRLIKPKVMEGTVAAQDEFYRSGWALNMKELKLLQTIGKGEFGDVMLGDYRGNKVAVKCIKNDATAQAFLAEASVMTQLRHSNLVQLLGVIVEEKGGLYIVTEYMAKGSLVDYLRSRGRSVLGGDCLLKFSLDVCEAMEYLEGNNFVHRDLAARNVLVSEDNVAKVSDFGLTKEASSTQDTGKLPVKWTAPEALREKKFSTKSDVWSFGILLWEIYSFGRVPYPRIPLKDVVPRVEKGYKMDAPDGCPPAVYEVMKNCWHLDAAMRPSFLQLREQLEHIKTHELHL

SMILES strings stand for the structures.

Chain of Tyrosine-protein kinase receptor UFO (Homo sapiens) (P30530 whole entry): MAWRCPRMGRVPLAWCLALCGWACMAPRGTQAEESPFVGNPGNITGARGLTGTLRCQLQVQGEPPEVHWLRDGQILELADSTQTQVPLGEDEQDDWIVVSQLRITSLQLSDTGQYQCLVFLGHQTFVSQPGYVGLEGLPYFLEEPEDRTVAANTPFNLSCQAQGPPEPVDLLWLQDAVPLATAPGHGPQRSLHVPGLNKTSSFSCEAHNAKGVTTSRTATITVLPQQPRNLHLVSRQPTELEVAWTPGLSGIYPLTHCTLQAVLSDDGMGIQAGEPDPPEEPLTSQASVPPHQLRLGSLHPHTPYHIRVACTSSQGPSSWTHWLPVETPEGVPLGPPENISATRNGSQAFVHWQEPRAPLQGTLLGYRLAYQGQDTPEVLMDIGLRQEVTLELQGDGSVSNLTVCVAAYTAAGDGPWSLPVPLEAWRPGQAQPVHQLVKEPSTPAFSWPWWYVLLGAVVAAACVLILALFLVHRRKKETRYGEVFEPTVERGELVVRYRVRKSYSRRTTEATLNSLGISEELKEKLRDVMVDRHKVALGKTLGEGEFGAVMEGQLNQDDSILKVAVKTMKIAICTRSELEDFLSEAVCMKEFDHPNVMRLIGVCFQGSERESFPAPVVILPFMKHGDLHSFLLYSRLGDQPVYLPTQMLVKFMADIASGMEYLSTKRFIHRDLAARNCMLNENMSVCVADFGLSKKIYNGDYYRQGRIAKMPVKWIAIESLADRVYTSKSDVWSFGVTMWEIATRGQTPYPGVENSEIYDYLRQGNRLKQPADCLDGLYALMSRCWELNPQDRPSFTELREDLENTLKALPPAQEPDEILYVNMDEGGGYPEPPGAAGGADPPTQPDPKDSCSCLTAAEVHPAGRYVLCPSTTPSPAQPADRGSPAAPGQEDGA
Chain of Tyrosine-protein kinase BTK (Homo sapiens) (Q06187 whole entry): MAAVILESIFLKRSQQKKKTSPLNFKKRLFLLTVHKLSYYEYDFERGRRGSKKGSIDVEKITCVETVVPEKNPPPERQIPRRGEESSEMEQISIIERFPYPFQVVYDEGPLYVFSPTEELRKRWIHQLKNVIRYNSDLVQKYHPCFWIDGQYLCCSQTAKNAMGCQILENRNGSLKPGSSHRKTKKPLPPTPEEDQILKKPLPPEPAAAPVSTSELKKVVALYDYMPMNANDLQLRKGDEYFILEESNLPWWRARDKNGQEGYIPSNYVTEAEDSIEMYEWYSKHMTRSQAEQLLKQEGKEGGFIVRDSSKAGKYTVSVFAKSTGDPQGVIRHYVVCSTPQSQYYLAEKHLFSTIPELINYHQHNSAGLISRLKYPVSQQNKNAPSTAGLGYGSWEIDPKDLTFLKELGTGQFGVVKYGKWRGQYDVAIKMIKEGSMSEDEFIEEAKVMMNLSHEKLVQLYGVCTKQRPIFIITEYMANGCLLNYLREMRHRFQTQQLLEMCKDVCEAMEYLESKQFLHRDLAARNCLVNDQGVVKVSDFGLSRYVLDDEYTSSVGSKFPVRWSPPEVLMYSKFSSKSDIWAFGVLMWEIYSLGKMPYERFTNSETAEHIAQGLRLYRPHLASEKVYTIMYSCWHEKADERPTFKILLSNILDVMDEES
Chain of Tyrosine-protein kinase Blk (Homo sapiens) (P51451 2-505 limits assumed): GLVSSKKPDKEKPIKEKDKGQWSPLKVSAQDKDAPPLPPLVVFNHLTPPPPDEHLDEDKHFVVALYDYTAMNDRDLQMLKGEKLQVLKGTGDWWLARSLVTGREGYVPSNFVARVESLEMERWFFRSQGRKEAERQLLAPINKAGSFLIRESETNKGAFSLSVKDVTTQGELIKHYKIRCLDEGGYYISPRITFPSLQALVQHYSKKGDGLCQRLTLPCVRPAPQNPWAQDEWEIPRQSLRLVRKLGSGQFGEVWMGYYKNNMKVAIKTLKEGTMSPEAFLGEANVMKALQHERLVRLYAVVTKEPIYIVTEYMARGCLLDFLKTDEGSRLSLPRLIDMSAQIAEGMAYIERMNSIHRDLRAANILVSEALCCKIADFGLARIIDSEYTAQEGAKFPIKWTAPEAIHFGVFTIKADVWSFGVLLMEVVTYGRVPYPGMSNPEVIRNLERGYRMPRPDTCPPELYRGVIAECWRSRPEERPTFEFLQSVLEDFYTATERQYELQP

What is called inhibition is the change of the read-out against control, counted positive when it falls. For the compound `CNC(=O)c1cc(-c2ccc(F)cc2)cc(-c2ccc(S(=O)(=O)N3CCCC3)cc2)c1N`, the inhibition in experiment [1] was -4.04%; in experiment [2], 2.16%; in experiment [3], 2.11%; in experiment [4], 2.06%; in experiment [5], 2.39%; in experiment [6] it was 1.87%. Moreover, the inhibition in [7] is 1.57%; in experiment [8], -1.58%; in experiment [9], -0.59%; in experiment [10] it was -0.99%.

For the compound `CCn1c(-c2nonc2N)nc2c(C#CC(C)(C)O)ncc(OC3CCNCC3)c21`, the inhibition is -4.23% in [1]; 2.38% in [2]; 3.31% in experiment [3]; 3.84% in [4]; 7.52% in [5]; 1.28% in experiment [6]. Further, the inhibition in [7] came to 1.62%; in [8] it was 0.17%; in [9] it was 0.56%; in experiment [10], 3.49%.

Consider `Fc1ccc(-c2cc(-c3c[nH]nc3-c3ccccn3)ccn2)cc1`, for which the inhibition in experiment [1] was -8.99%; in experiment [2], 2.97%; in [3] it was 2.43%; in experiment [4] it was -2.56%; in experiment [5] it was 3.99%; in experiment [6] it was 5.01%. In addition, the inhibition in experiment [7] was 7.81%; in experiment [8], 0.31%; in experiment [9], -1.93%; in experiment [10], 5.1%.

On to `c1cc(-c2cnn3nc(N4CCOCC4)ccc23)nc(NC2CC2)n1`, for which the inhibition in [1] is -5.65%; in [2], 2.34%; in experiment [3], 7.51%; in experiment [4] it was 0.89%; in [5], 2.31%; in experiment [6] it was 6.35%. Besides, the inhibition in [7] is 7.89%; in experiment [8], 1.63%; in experiment [9] it was 2.33%; in experiment [10] it was 10.8%.

Regarding `N#Cc1c(NC(=O)c2ccc(F)cc2)sc2c1CCCC2`, the inhibition in experiment [1] was -1.26%; in experiment [2] it was 0.68%; in experiment [3] it was 1.75%; in experiment [4], 1.31%; in experiment [5], 0.33%; in experiment [6], -0.11%. Besides, the inhibition in experiment [7] is -2%; in [8] it was -1.3%; in experiment [9], -0.45%; in experiment [10], 1.81%.

`COc1cc2ncn(-c3cc(OCc4ccccc4C(F)(F)F)c(C(=O)N(C)C)s3)c2cc1OC`: the inhibition was 1.68% in experiment [1]; 0.87% in experiment [2]; 7.34% in [3]; 3.03% in experiment [4]; 3.07% in experiment [5]; -0.28% in experiment [6]. Moreover, the inhibition in experiment [7] was -0.8%; in experiment [8], -1.28%; in experiment [9], -0.85%; in [10] it was -1.4%.

For `Nc1nc(-c2cccc(Cl)c2)c(-c2ccc3ncccc3n2)s1`, the inhibition in [1] was -8.66%; in [2] it was 3.51%; in experiment [3], 7.22%; in experiment [4], 2.53%; in [5], 5.31%; in experiment [6], 5.86%. Also, the inhibition in [7] was 10.6%; in experiment [8] it was 0.83%; in experiment [9], -0.84%; in experiment [10], 5.57%.

As for `CCn1cc(-c2ccnc3[nH]ccc23)c(-c2cccc(NC(=O)Nc3ccc(OCc4ccccc4)cc3)c2)n1`, the inhibition is 0.9% in experiment [1]; 2.54% in experiment [2]; 18.7% in experiment [3]; 1.09% in experiment [4]; -0.27% in experiment [5]; 3.04% in experiment [6]. Besides, the inhibition was 16.2% in experiment [7], 0.34% in [8], 3.3% in experiment [9] and -0.47% in experiment [10].

As to `O=C(O[C@H]1CN[C@H](C#Cc2cc3ncnc(Nc4ccc(Cc5ccccc5)cc4)c3s2)C1)N1CCOCC1`, the inhibition in [1] is -7.04%; in [2] it was 5.97%; in experiment [3], 48.5%; in [4], 1.38%; in [5], 4.65%; in experiment [6] it was -0.08%. Also, the inhibition in experiment [7] is 18.2%; in experiment [8] it was -0.44%; in [9], 1.44%; in experiment [10], -1.2%.

`COc1ccc(-c2cc3c(N)ncnc3o2)cc1`: the inhibition is 2.96% in experiment [1]; 0.55% in experiment [2]; 4.67% in [3]; -2.47% in experiment [4]; 2.73% in [5]; 0.01% in experiment [6]. In addition, the inhibition is 2.82% in experiment [7], -0.13% in experiment [8], -0.38% in experiment [9] and -1.51% in [10].

In the case of `COc1cc2c(cc1Nc1nc(Nc3ccsc3C(N)=O)c3cc[nH]c3n1)N(C(=O)CN(C)C)CCC2(C)C`, the inhibition in experiment [1] came out at 85.5%; in [2] it was 3.19%; in experiment [3], 6.26%; in experiment [4], 3.79%; in experiment [5], 5.73%; in experiment [6] it was 5.95%. Besides, the inhibition in [7] came out at 19.2%; in experiment [8] it was 0.08%; in experiment [9] it was 1.1%; in [10], 2.59%.

As to `Fc1ccc(-c2nn3ncccc3c2-c2ccnc(Nc3ccc4c(c3)OCCO4)n2)cc1`, the inhibition was -5.61% in [1]; 14.4% in [2]; 71.2% in [3]; 15% in experiment [4]; 49.4% in [5]; 17.1% in experiment [6]. Also, the inhibition in [7] is 67.8%; in experiment [8], -1.09%; in [9], 5.26%; in [10] it was 3.81%.

As for `O=S(=O)(CCNCc1ccc(-c2ccc3ncnc(Nc4ccc(OCc5cccc(F)c5)c(Cl)c4)c3c2)o1)c1ccccc1`, the inhibition in [1] is -5.93%; in [2] it was 2.67%; in [3] it was 6.67%; in experiment [4], 5.7%; in experiment [5], 6.77%; in experiment [6], 6.2%. The inhibition was 6.15% in experiment [7], -0.83% in experiment [8], 1.59% in experiment [9] and 7.31% in experiment [10].

For the compound `N#Cc1c(NC(=O)CN2CCOCC2)sc2c1CCCC2`, the inhibition was -0.41% in experiment [1]; 3.64% in experiment [2]; 3.64% in experiment [3]; -0.4% in [4]; 3.55% in experiment [5]; 0.26% in [6]. Also, the inhibition in experiment [7] is 6.1%; in [8], 0.98%; in [9] it was 3.11%; in [10], 6.19%.

`CNC(=O)c1cccc(C#Cc2cncnc2Nc2ccc(OCc3cccc(F)c3)c(Cl)c2)c1`: the inhibition was -0.81% in experiment [1]; 1.53% in [2]; 1.17% in experiment [3]; -1.48% in experiment [4]; 1.31% in [5]; -0.91% in experiment [6]. For the same compound, the inhibition was 2.87% in experiment [7], 2.52% in [8], -0.29% in experiment [9] and 1.96% in experiment [10].

`COc1cc(/C=N/Nc2ncnc3[nH]ncc23)ccc1O`: the inhibition in experiment [1] was -3.87%; in [2], 9.75%; in [3] it was 59.7%; in experiment [4] it was 2.08%; in experiment [5] it was 32.4%; in experiment [6] it was 5.52%. For the same compound, the inhibition in [7] was 30.3%; in experiment [8], 1.57%; in experiment [9], 7.64%; in experiment [10], 7.17%.

Turning to `CC(C)COC(=O)c1ccc2c(c1)/C(=C/Nc1ccc(S(N)(=O)=O)cc1)C(=O)N2`, the inhibition in experiment [1] is 13.2%; in experiment [2] it was 1.11%; in experiment [3], 28.6%; in experiment [4], 0.73%; in [5], -1.5%; in [6], -2.24%. For the same compound, the inhibition was -2.63% in experiment [7], -1.47% in [8], -1.1% in [9] and -2.24% in experiment [10].

The values above are taken from ChEMBL document CHEMBL1961873, “Compounds: GSK PKIS; Assays: Nanosyn kinase panel” (2012).
